Measurements reported in publication PMC7819943, “Rice protein-binding microarrays: a tool to detect cis-acting elements near promoter regions in rice”.
Over roughly 35,000 sequences, “fluorescence intensity (a.u.)” has its median near 10,000; the highest 2% begin near 52,000. Only a selection was taken, and the highest values are over-represented in it overall.

These sequences were tested against T1, OsWOX13 (Oryza sativa, UniProt Q5QMM3 1-267) (assay: protein-binding microarray (RPBM); PBS, 2% BSA, 51.3 ng/ul salmon testes DNA, 50 uM zinc acetate, 200 nM TF, 25 C, 1 h; high values mean tight binding). Conditions: protein: recombinant; tags: N-terminal polyhistidine and DsRed monomer fusion (pET32a); label: CyDye5-dUTP incorporated in the synthesized complementary strand; 3' TTTTT single-stranded linker to array surface; dsDNA, one strand shown.
T1 sequence: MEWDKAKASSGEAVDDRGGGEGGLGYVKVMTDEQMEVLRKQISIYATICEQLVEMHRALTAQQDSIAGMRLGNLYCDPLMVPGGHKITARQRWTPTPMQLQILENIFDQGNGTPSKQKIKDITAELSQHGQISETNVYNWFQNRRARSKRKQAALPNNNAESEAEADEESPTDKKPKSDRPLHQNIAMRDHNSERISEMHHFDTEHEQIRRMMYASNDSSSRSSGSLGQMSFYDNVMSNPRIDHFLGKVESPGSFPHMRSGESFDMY
How it was run: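 Polyhistidine-tagged DsRed fusions of transcription factors, joined at the N-terminus, were expressed in E. coli BL21-CodonPlus and isolated on Ni–NTA. They were incubated at 200 nM for 1 h at 25 °C on a custom Agilent array, double-stranded and BSA-blocked, in PBS with 2% BSA, salmon testes DNA and 50 µM zinc acetate. The binding signal is per-feature fluorescence intensity (arbitrary units) read on an Axon 4000B scanner after washing.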
“GCATGAAGACATCAATTAATTAATTGCATGGTTACATGCACGGAGTCACCTAGTGCAG” was tested, and the binding signal was 37200 fluorescence intensity (a.u.). “GCTAATTTATACAATAGTTGCTTACTATAGAATTAATGCACGGAGTCACCTAGTGCAG” was tested, and the binding signal was 27200 fluorescence intensity (a.u.). “CACTATCTGATCCTAATTACACACTGATGCAGGGGTAAATCGGAGTCACCTAGTGCAG” was tested, and the binding signal was 3790 fluorescence intensity (a.u.). For “AGTTTTCAAAATTTGACTTTAAAATTTAAATCTTAAATCACGGAGTCACCTAGTGCAG”, the binding signal was 3970 fluorescence intensity (a.u.). With “GTTTATAATAATTAAAACTTAATTAATCACATGTTATTACCGGAGTCACCTAGTGCAG” the binding signal was 22900 fluorescence intensity (a.u.). In the case of “TGCTTGCTTGCTTGGTTTGATTGGTGGAGGTGGGAGGAGTCGGAGTCACCTAGTGCAG”, the binding signal is reported as 3920 fluorescence intensity (a.u.). In the case of “CATCTAATTTAAATTTAAATGTTTTAAAAGATAGAGACGTCGGAGTCACCTAGTGCAG”, the binding signal is reported as 52400 fluorescence intensity (a.u.). “ATATGATTAATATTTTATGCGATTAATATTTTATGCGTGACGGAGTCACCTAGTGCAG” was tested, and the binding signal was 41400 fluorescence intensity (a.u.). With “ATGACTGATTTATGACAGCCGTGCATGTGTATTTGTGTACCGGAGTCACCTAGTGCAG” the binding signal was 55500 fluorescence intensity (a.u.). With “ATTATGTAAATTTTGACTAATGTTTAGTCGAAGTGCAAGTCGGAGTCACCTAGTGCAG” the binding signal was 8100 fluorescence intensity (a.u.). For “GTTAATTTTGTGAAATATGTTTGCTGGTTAGTGAATTGTACGGAGTCACCTAGTGCAG”, the binding signal was 12400 fluorescence intensity (a.u.). “CACCAATCACATTAATATGATAATTCATTCACCTACCTCGCGGAGTCACCTAGTGCAG” was tested, and the binding signal was 39700 fluorescence intensity (a.u.). “AGTGATGGCATTGACTGACTTGGGGAAGGAAACAATCGAGCGGAGTCACCTAGTGCAG” was tested, and the binding signal was 16000 fluorescence intensity (a.u.). With “TATGAATGACATATAAACAGATAATCGTGTTCACCGAATGCGGAGTCACCTAGTGCAG” the binding signal was 20900 fluorescence intensity (a.u.). In the case of “TAATATTTAAATTAAACCTATAATCAAGCAGATGATTTATCGGAGTCACCTAGTGCAG”, the binding signal is reported as 8840 fluorescence intensity (a.u.). With “TTTTGATTGACAGCGGAAATTACTCGATATTGTTCTTCAACGGAGTCACCTAGTGCAG” the binding signal was 64300 fluorescence intensity (a.u.). “AATGAATTTAGATAGATATATATATCTAGATTCATTAGCACGGAGTCACCTAGTGCAG” was tested, and the binding signal was 7940 fluorescence intensity (a.u.). In the case of “AATCCATAATTAGAGAATGTTTACTGTAGCATCACATAGGCGGAGTCACCTAGTGCAG”, the binding signal is reported as 15900 fluorescence intensity (a.u.). For “GATGTGATTGGATTAATTTTCAAAAGTACTTTTATATGATCGGAGTCACCTAGTGCAG”, the binding signal was 56300 fluorescence intensity (a.u.). In the case of “GACACTGGGTAAATTATTCAATTCTAACTAAATTATATGACGGAGTCACCTAGTGCAG”, the binding signal is reported as 4590 fluorescence intensity (a.u.). For “TTATGGCTAATCATGAACTAATTAGACTCAAAAGATTCGTCGGAGTCACCTAGTGCAG”, the binding signal was 23700 fluorescence intensity (a.u.). For “ACTGATTGATTTGGAAGGAGAGAAATACTATGTTGGGTTTCGGAGTCACCTAGTGCAG”, the binding signal was 63700 fluorescence intensity (a.u.). In the case of “GGGAGAGGTGATGAGTGATTGGAGTAGAGGGGAGATGAGGCGGAGTCACCTAGTGCAG”, the binding signal is reported as 12600 fluorescence intensity (a.u.). With “ATATTATTTATAAATTGTGTGTGCAACTGACTTGTGGGCCCGGAGTCACCTAGTGCAG” the binding signal was 3490 fluorescence intensity (a.u.). For “GTTGCTAAATTTTAGTTATTACTGTGCAGTTGCCAAATTTCGGAGTCACCTAGTGCAG”, the binding signal was 4010 fluorescence intensity (a.u.). For “TTACATGATTATGTTAATTACTACACAATTATAGGGCCTACGGAGTCACCTAGTGCAG”, the binding signal was 42500 fluorescence intensity (a.u.). “AACACCATACCAAAATCCAAATATACTTATATTTTACTTACGGAGTCACCTAGTGCAG” was tested, and the binding signal was 65000 fluorescence intensity (a.u.). “TGATGATTGGTTTCTTGGCCAATGGTTTGGTTGTTGTTTTCGGAGTCACCTAGTGCAG” was tested, and the binding signal was 23100 fluorescence intensity (a.u.). With “GTCTTCAAATTATATTAGTTATAACTATAGTTCACACAATCGGAGTCACCTAGTGCAG” the binding signal was 4610 fluorescence intensity (a.u.). “TTATAATTACTACATTATAATAAAAGTAAAATTGTATTTACGGAGTCACCTAGTGCAG” was tested, and the binding signal was 12100 fluorescence intensity (a.u.). With “CAAAAGTGTTCAATCAAATATGAAAATGAGTATAATGCAACGGAGTCACCTAGTGCAG” the binding signal was 6990 fluorescence intensity (a.u.). “GAACGGAGGATGCTGAGCTCTCTTATGAGGTCTATTTTCCCGGAGTCACCTAGTGCAG” was tested, and the binding signal was 65100 fluorescence intensity (a.u.). In the case of “ACGGAATGAACACTAATTTACTTAATACATAGAACCACGGCGGAGTCACCTAGTGCAG”, the binding signal is reported as 19400 fluorescence intensity (a.u.). With “TTGATTGATGGGAGTCTAACAAAGTGACAAAACTTAGCAACGGAGTCACCTAGTGCAG” the binding signal was 53900 fluorescence intensity (a.u.). For “AGCCTAATTAATCCGATATTAGTAAATGTTTACTGTAGCACGGAGTCACCTAGTGCAG”, the binding signal was 15000 fluorescence intensity (a.u.). With “GCTGATGACTTTTCTCCCGGTTTCATATTTTCTTTTAGAACGGAGTCACCTAGTGCAG” the binding signal was 8420 fluorescence intensity (a.u.). For “AACCGAAAATTATTATTTTAATCGGCGTGGTGTCCACTGGCGGAGTCACCTAGTGCAG”, the binding signal was 4880 fluorescence intensity (a.u.). For “GATAGATGATATACCCGTTAACAATGAGACGTTTGTGGAGCGGAGTCACCTAGTGCAG”, the binding signal was 3270 fluorescence intensity (a.u.). In the case of “TGTATTCATCATCTAAATTATTGTTCATAAACCTATAGGCCGGAGTCACCTAGTGCAG”, the binding signal is reported as 3420 fluorescence intensity (a.u.). “CCAATTTAATAAAATAAATTGATACTATAAATATTACAATCGGAGTCACCTAGTGCAG” was tested, and the binding signal was 9090 fluorescence intensity (a.u.). With “GTGATTACATTGATAATAATTGATTGAATCAGTTTGTTCTCGGAGTCACCTAGTGCAG” the binding signal was 62600 fluorescence intensity (a.u.). For “ACCCACCCTTCAATTAGCCTGTGAATTACTACTTTCTAATCGGAGTCACCTAGTGCAG”, the binding signal was 7460 fluorescence intensity (a.u.).
